Results published in PubChem BioAssay (NCI).
Compounds without any hit were thinned out: in the full panel of roughly 83,000, 20% have a hit.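 Growth was measured after 48 h exposure to one concentration of compound in 96-well plates. Values under 10 count as active.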 Activity calls are given as the source filed them.

Assays:
Assay in all cases: NCI-60 one-dose screen, 48 h (100 = growth as untreated, 0 = no growth, -100 = all killed)
Conditions in all cases: 10 µM unless noted
[1] = system: RPMI-8226 leukemia
[2] = system: OVCAR-8 ovarian
[3] = system: OVCAR-5 ovarian
[4] = system: OVCAR-4 ovarian
[5] = system: SK-OV-3 ovarian
[6] = system: IGROV1 ovarian
[7] = system: OVCAR-3 ovarian
[8] = system: HS 578T breast
[9] = system: NCI/ADR-RES ovarian
[10] = system: T-47D breast
[11] = system: BT-549 breast
[12] = system: MDA-MB-435 melanoma
[13] = system: SW-620 colon
[14] = system: MCF7 breast
[15] = system: HCT-116 colon
[16] = system: HCC-2998 colon
[17] = system: KM12 colon
[18] = system: SR leukemia

Measured: growth

C/C(=N/NC(=O)Cn1c2ccccc2c2ccncc21)c1cccs1
inactive: [1] 87.4% | [2] 92.8% | [3] 112% | [4] 99.8% | [5] 102% | [6] 90.6% | [7] 103% | [8] 91.1% | [9] 101% | [10] 96.4% | [11] 104% | [12] 110% | [13] 103% | [14] 102% | [15] 100% | [16] 96.9% | [17] 101%

CN(C)c1ccc(/C=N/N=C(N)N)cc1
active: [12] -13.9%
inactive: [18] 54.8% | [2] 91.1% | [3] 116% | [4] 81.9% | [5] 82.5% | [6] 69.8% | [7] 66.3% | [8] 78.2% | [9] 50.5% | [10] 81.9% | [11] 93.3% | [13] 37.4% | [14] 31.9% | [15] 52.8% | [16] 68.2% | [17] 42.6%

CCOC(=O)n1cnc2c(Cl)ncnc21
inactive: [18] 110% | [1] 116% | [2] 65% | [4] 107% | [5] 94.2% | [7] 112% | [8] 138% | [9] 246% | [10] 100% | [12] 111% | [13] 108% | [14] 95.2% | [15] 101% | [17] 107%
active: [16] 2.2%

CCC1(C(N)=O)CC2C=CC1CC2 (stereo unspecified)
inactive: [18] 109% | [1] 89.1% | [2] 61.2% | [4] 108% | [5] 91.9% | [7] 115% | [8] 149% | [9] 244% | [12] 121% | [13] 108% | [14] 98% | [15] 107% | [17] 117%
active: [16] -100%

Nc1ccc(S(=O)(=O)Nc2ccnn2-c2ccccc2)cc1
inactive: [18] 95.5% | [1] 117% | [2] 93.7% | [4] 109% | [5] 103% | [6] 107% | [7] 111% | [8] 103% | [9] 103% | [10] 104% | [11] 116% | [12] 97% | [13] 101% | [14] 101% | [15] 109% | [16] 98.8% | [17] 105%

O=c1c2ccccc2sc2c(N3CCCC3)nc3ccccc3c12
inactive: [1] 92.8% | [2] 93.6% | [3] 112% | [4] 95.2% | [5] 118% | [6] 85.8% | [7] 107% | [8] 89.6% | [9] 102% | [10] 81.2% | [11] 111% | [12] 112% | [13] 95% | [14] 65.8% | [15] 78% | [16] 107% | [17] 85.5%

CCOc1ccc(Cc2nccc3cc(OCC)c(OCC)cc23)cc1OCC
inactive: [18] 26.7% | [1] 47.3% | [2] 69.1% | [4] 54.6% | [5] 87.2% | [6] 16.6% | [7] 75% | [8] 78.1% | [9] 65.3% | [11] 49.1% | [12] 60.2% | [13] 39.1% | [14] 72.7% | [15] 26.5% | [16] 52.2% | [17] 49.3%

CC(=O)N1N=C(CCC(=O)c2nc3ccc([N+](=O)[O-])cc3[nH]2)OC1c1ccc(O)cc1 (stereo unspecified)
inactive: [1] 120% | [2] 105% | [3] 104% | [4] 109% | [5] 75.3% | [6] 103% | [7] 103% | [8] 104% | [9] 99.9% | [10] 85.5% | [11] 101% | [12] 105% | [13] 102% | [16] 98.7% | [17] 95.8%

O=C(O)c1ccc(-n2cc(/C=N/Nc3ccc(Cl)cc3)c(-c3ccc(F)c(F)c3)n2)cc1
inactive: [1] 24% | [2] 86.6% | [3] 83.7% | [4] 80.3% | [5] 100% | [6] 79.2% | [7] 75.2% | [8] 84.5% | [9] 73.1% | [10] 65.9% | [11] 70% | [12] 86.5% | [13] 61.3% | [14] 46.5% | [15] 47.5% | [16] 82.6% | [17] 69.2%

O=C(CNc1cccnc1)Nc1ccc(C(=O)/C=C/c2ccc(Cl)cc2)cc1
inactive: [1] 21.7% | [2] 98.1% | [3] 92.7% | [4] 87.1% | [5] 111% | [6] 95.1% | [7] 89.8% | [8] 82.1% | [9] 98% | [10] 89.9% | [11] 89.7% | [12] 68.5% | [13] 74.3% | [17] 69.3%

Nc1nccc(=S)[nH]1
inactive: [1] 96.6% | [2] 104% | [3] 111% | [4] 114% | [5] 102% | [6] 107% | [7] 109% | [8] 103% | [9] 107% | [10] 99.6% | [13] 103% | [14] 93.4% | [15] 109% | [16] 114% | [17] 106%

CCCc1nn2c(CCC(=O)c3nc4ccc([N+](=O)[O-])cc4[nH]3)nnc2s1
inactive: [1] 133% | [2] 109% | [3] 97.5% | [4] 100% | [5] 110% | [6] 101% | [7] 109% | [8] 91.1% | [9] 104% | [10] 102% | [11] 111% | [12] 103% | [13] 97.6% | [16] 100% | [17] 104%

O=C(Nc1cccc([N+](=O)[O-])c1)Nc1cccc([N+](=O)[O-])c1
active: [10] 6.88%
inactive: [1] 12.4% | [2] 63.3% | [3] 89.6% | [4] 39.3% | [5] 87.6% | [6] 63.6% | [7] 27.6% | [8] 94.6% | [9] 52.1% | [11] 50.5% | [12] 63.1% | [14] 20.7% | [15] 37.3% | [16] 45.2% | [17] 27.7%

O=C(/C=C/c1ccccc1)Oc1ccc(/C=C/c2cc(OC(=O)/C=C/c3ccccc3)cc(OC(=O)/C=C/c3ccccc3)c2)cc1
inactive: [1] 99.8% | [2] 84.7% | [3] 96.6% | [4] 100% | [5] 86.5% | [6] 98.6% | [7] 107% | [8] 95.9% | [9] 103% | [10] 81.9% | [12] 101% | [13] 99.6% | [14] 103% | [15] 96.3% | [16] 104% | [17] 103%

CCn1c(SCC(=O)c2ccc(Br)cc2)nnc1-c1cc2c([nH]c3ccccc32)c(-c2cccc(O)c2)n1
inactive: [1] 69.4% | [2] 77.5% | [3] 95.1% | [4] 71.4% | [5] 86.7% | [6] 88.5% | [7] 80.4% | [8] 73.7% | [9] 81.1% | [10] 29.4% | [13] 94.1% | [14] 40.5% | [15] 70.1% | [16] 98.4% | [17] 66.5%

FC(F)(F)c1cn(CCN2CCOCC2)c2ncnc(Cl)c12
inactive: [1] 99% | [2] 18.7% | [3] 106% | [4] 82.4% | [5] 101% | [6] 13.4% | [7] 63.3% | [8] 81.9% | [9] 92.8% | [10] 95.1% | [11] 93.6% | [12] 56.5% | [13] 53.7% | [14] 97.5% | [15] 15.4% | [16] 75.2% | [17] 101%

CCn1c(SC)nnc1-c1cc2c([nH]c3ccccc32)c(-c2cccc(O)c2)n1
inactive: [1] 30.1% | [2] 25.4% | [3] 48.8% | [4] 12.5% | [5] 27.5% | [6] 35% | [8] 12.3% | [10] 10.8% | [11] 29.4% | [13] 33.1% | [14] 13.8% | [15] 13.2% | [16] 41.5% | [17] 11.5%
active: [7] -7.34% | [9] 8.9% | [12] -32.4%

CC(C)C1(C(C)C)NC(=O)NC1=O
inactive: [1] 117% | [2] 110% | [3] 101% | [4] 107% | [5] 108% | [6] 99.4% | [7] 110% | [8] 92.6% | [9] 103% | [10] 109% | [12] 114% | [13] 127% | [14] 101% | [15] 98.5% | [16] 102% | [17] 138%

O=C(Nc1cccc(-n2ccc3c(NC(=O)c4ccccc4)ncnc32)c1)Nc1ccc(Cl)c(C(F)(F)F)c1
active: [12] -7.53%
inactive: [1] 16.2% | [2] 25.9% | [3] 48.1% | [4] 64.4% | [5] 52.2% | [6] 32.5% | [7] 26.1% | [9] 34.8% | [10] 21.6% | [11] 45.9% | [13] 41.3% | [14] 20% | [15] 17% | [17] 12.5%
